Sampled rows, rich in hits. Any-hit rate of the full collection: about 2.4%.
D2 antagonist: HTS Assay for Allosteric Antagonists of the Human D2 Dopamine Receptor: Primary Screen for Antagonists | hit rate 2% among 340,000 | HEK293 TREx D2 cells, calcium flux, dopamine EC80 | inhibition, % at 10 µM; in the data active = inhibition above about 30%; inactive = below that, where a call was filed; note: 0% is about no effect
Target sequence (P14416 whole entry, looked up): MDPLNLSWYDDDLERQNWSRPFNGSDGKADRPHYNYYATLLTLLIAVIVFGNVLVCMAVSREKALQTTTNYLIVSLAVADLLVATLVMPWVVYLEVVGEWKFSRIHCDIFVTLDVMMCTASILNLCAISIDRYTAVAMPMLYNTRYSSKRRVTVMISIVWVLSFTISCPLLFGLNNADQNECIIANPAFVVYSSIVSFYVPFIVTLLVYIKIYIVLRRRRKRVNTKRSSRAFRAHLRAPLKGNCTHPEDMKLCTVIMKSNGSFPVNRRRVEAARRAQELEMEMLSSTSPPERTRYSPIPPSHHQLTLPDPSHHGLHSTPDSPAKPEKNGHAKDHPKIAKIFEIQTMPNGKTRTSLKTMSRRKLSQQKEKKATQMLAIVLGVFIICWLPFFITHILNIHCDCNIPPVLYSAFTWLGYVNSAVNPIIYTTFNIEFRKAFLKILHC
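Calcium mobilization kinetics were recorded at 1 s intervals in tetracycline-induced HEK293 T-REx D2 cells, first for 180 s after compound addition and then 180 s after EC80 dopamine.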
D2 PAM-1: HTS Assay for Positive Allosteric Modulators of the Human D2 Dopamine Receptor: Primary Screen for Potentiators | D(2) dopamine receptor (Homo sapiens), P14416 | HEK293 T-REx D2, calcium flux, EC20 dopamine potentiation | potentiation, % at 10 µM | hit rate 0.34% among 340,000;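 active = potentiation over 3 SD above the plate norm, cut at about 30% in these data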; note: 0% is about no effect
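Primary screen. Calcium kinetics in induced HEK293 T-REx D2 cells: compound pre-addition 180 s, EC20 dopamine, 180 s more.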
D2 ag-1: HTS Assay for Allosteric Agonists of the Human D2 Dopamine Receptor: Primary Screen for Agonists. D(2) dopamine receptor (Homo sapiens), P14416. HEK293 T-REx D2 cells, calcium flux agonist mode. activation, % at 2 µM. hit rate 0.53% among 340,000. AID 485358, 2010;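 active = activation over 3 SD above normal in the single-dose calcium agonist read, cut at about 30% in these data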; note: 0% is about no effect
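Tetracycline-induced HEK293 Trex cells with D2 receptor force-coupled to calcium signaling, plated overnight at 30 C and loaded with no-wash calcium dye. Calcium flux read kinetically for 180 s after compound addition; responses flag agonists.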
D2 PAM-2: Beta-Arrestin HTS for Positive Allosteric Modulators of the Human D2 Dopamine Receptor: Potentiators. hit rate 0.23% among 360,000. D(2) dopamine receptor (Homo sapiens), P14416. DiscoveRx D2 beta-arrestin cells, luminescence, 90 min; 100% = 57 uM dopamine signal. AID 624464, 2012. potentiation, % (concentration not given with the values); in the data active = potentiation above about 50%; inconclusive = mostly about 30% to 49%
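PathHunter beta-arrestin assay in DiscoveRx D2 cells. Compounds were added with an EC20 of dopamine (50 nM final) for 90 min at 37 deg C. Luminescence was read 1 h after detection reagent, with 57 uM dopamine as the EC100 control.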
D2 ag-2: Beta-Arrestin HTS for Positive Allosteric Modulators of the Human D2 Dopamine Receptor: Agonists; hit rate 0.084% among 360,000; AID 624465, 2012; activation, % (concentration not given with the values); D(2) dopamine receptor (Homo sapiens), P14416; DiscoveRx PathHunter D2 beta-arrestin, luminescence, 90 min; 100% = 57 uM dopamine signal; in the data active = activation above about 40%; inconclusive = between about 15% and that limit
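Agonist mode: compounds alone added to overnight-plated D2 PathHunter cells for 90 min at 37 C, with 57 uM final dopamine (EC100) defining full response. Beta-arrestin recruitment detected by chemiluminescent reagent, read after 1 h at ambient temperature.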
An asterisk follows results filed as active; u = inconclusive; x = no result given.

SMILES	D2 antagonist	D2 PAM-1	D2 ag-1	D2 PAM-2	D2 ag-2
COc1cc(COCC(O)CN2CCN(Cc3ccccc3)CC2)cc(OC)c1OC (configuration not stated)	6.1	-20.5	-0.4	-9.0	-0.7
N#CCCN1CCN(Cc2cc(-c3ccccc3)ccc2O)CC1	65.1*	-30.2	0.5	-10.0	-1.2
CCc1cccc(CC)c1NC(=O)CCCSc1nc2ccccc2s1	30.3*	-2.3	-1.4	15.0	1.9
CCC(=O)Oc1ccc2c(=O)c(-c3ccc4ccccc4n3)c(CC)oc2c1C	-8.0	-1.7	-0.7	1.6	0.2
Cc1ccc(Cc2c(C)nc3nc(SCC(=O)NCCC(C)C)nn3c2C)cc1	x	7.0	0.2	x	x
Cc1ccc(NC(=O)C2CCN(S(=O)(=O)c3ccc4c(c3)NC(=O)C(C)S4)CC2)cc1C (configuration not stated)	57.7*	-19.7	0.8	-36.2	-0.2
Cn1cccc1-c1cc(C(=O)N/N=C/c2ccc(F)cc2)[nH]n1	60.6*	x	-2.8	-22.8	-2.0
CN(C(=O)CN1CCN(c2cnn(-c3ccccc3)c(=O)c2Cl)CC1)C1CCS(=O)(=O)C1 (configuration not stated)	33.2*	-3.9	-0.1	6.6	-2.2
CN(C)CCNC(=O)CN1C(=O)COc2ccc(C(C)(C)C)cc21	35.5*	1.4	-0.1	-10.7	-2.5
CN(CC(=O)Nc1ccc(Cl)c(C(F)(F)F)c1)C(=O)c1cccs1	14.1	1.2	0.2	-4.1	0.0
CN(C)c1ccc(-c2nnc(SCC3CCCO3)n2C)cc1 (configuration not stated)	31.6*	3.3	0.5	-6.0	0.5
O=C1C(=O)N(C2CCN(C(=O)c3cccc(Cl)c3)CC2)CCN1Cc1ccc(F)cc1	x	0.2	0.1	x	x
CCOc1ccccc1NC(=O)NCc1noc2ccc(C)cc12	x	1.3	-1.1	x	x
OCCN1CCN(CC/C=C2/c3ccccc3Sc3ccc(Cl)cc32)CC1	73.0*	-12.2	-1.5	-23.8	-2.1
Cc1ccc(C(=O)Nc2ccc3c(c2)OCO3)cc1NC(=O)c1ccco1	47.7*	-2.7	1.0	4.0	-19.2
CN1CCN(CC(O)COc2ccccc2)CC1 (configuration not stated)	32.5*	7.5	0.0	-2.4	-1.1
CC(C)Cc1nn2c(=O)cc(COC(=O)c3ccccc3NC(=O)c3cccs3)nc2s1	x	-4.4	0.8	x	x
CCOC(=O)CSc1nc2c([nH]c3ccccc32)c(=O)n1-c1ccc(OC)cc1	x	1.2	-1.4	x	x
CCOC(=O)N1CCN(CCC(=O)Nc2ccc(OC)cc2OC)CC1	36.4*	-16.0	34.4*	-33.0	-0.6
CCOC(=O)C1CCN(S(=O)(=O)c2cnc[nH]2)CC1	34.9*	4.5	0.5	-23.7	-3.6
Cc1cc(Br)ccc1N=C1C(=O)Nc2ccccc21	58.9*	-0.8	-0.3	-7.8	-16.2
CCc1ccc(NC(=O)CSc2nc(-c3ccccc3Cl)nc3c2Cc2c(CO)cnc(C)c2O3)cc1	x	2.7	0.7	x	x
COc1cccc(OCC(=O)Nc2nnc3n2CCS3)c1	x	9.4	-0.8	x	x
CCn1cc(C(=O)O)c(=O)c2cc(F)c(N/N=C/c3ccccc3[N+](=O)[O-])cc21	30.0*	-21.5	7.1	-2.0	1.5
COc1ccc(Br)cc1/C=C/C(=O)Nc1ccc(C)cc1	73.6*	-20.4	-0.1	-16.0	1.7
SMILES	D2 antagonist	D2 PAM-1	D2 ag-1	D2 PAM-2	D2 ag-2
COc1cccc(NCc2ccc([N+](=O)[O-])s2)c1	-28.6	18.5	0.1	50.5*	9.7
S=c1nc(-c2ccccc2)n(CCCn2ccnc2)c2c1CCCC2	39.1*	3.1	1.6	-11.7	-4.1
CCOc1cc(CN2CCCCCC2)ccc1OC	6.7	-12.1	0.0	-4.6	-6.6
COc1ccc(C(=S)N2CCOCC2)cc1OC(=O)c1ccc([N+](=O)[O-])cc1	-9.6	16.5	1.5	14.2	7.7
CCc1ccccc1N1CC(c2nc3ccccc3n2CCOc2ccc(Cl)c(C)c2)CC1=O (configuration not stated)	x	13.8	-1.2	x	x
COc1cc(CNCc2ccccc2)c(Br)cc1OC1CCCC1	50.9*	-26.5	-1.2	-21.8	-2.7
C=CCN(C(=O)CNC(=O)c1ccco1)C(C(=O)NC1CCCCC1)c1ccccc1F (configuration not stated)	-7.4	38.3*	0.0	-6.8	-3.8
CCCCOC(=O)c1ccc(NC(=O)c2ccc3c(c2)CCCN3S(C)(=O)=O)cc1	x	3.6	0.4	x	x
CC(=O)NCCNC(=O)CCCc1nnc2n(C)c(=O)c3sccc3n12	x	0.8	0.3	x	x
O=C(O)C1C2C=CC(C2)C1C(=O)NCCCc1ccccc1 (configuration not stated)	-25.6	1.0	1.4	-8.6	0.9
COc1ccc(N2CCN(c3ccc4nnc(CCC(=O)Nc5ccc(C)cc5)n4n3)CC2)cc1	34.0*	8.2	-0.5	-8.0	-5.0
CC1CCN(CCCOc2ccc(Cl)cc2Br)CC1	33.5*	-26.1	0.0	-29.4	-5.3
O=C(NCCCN1CCN(c2cccc(Cl)c2)CC1)Nc1ccccc1C(F)(F)F	x	-27.6	22.0	x	x
N#CCCN(C(=O)COC(=O)CSc1ccc(Cl)cc1)c1ccccc1	x	x	x	-10.0	-5.8
O=C1CN(C(=O)COc2ncnc3ccccc23)c2ccccc2N1	-10.0	3.3	-0.4	-16.2	-3.2
COc1ccc(NC(=O)/C(C#N)=C\c2ccc(N3CCOCC3)o2)cc1	13.3	-9.3	42.5*	-11.8	-3.9
COCCCNC(=O)c1ccc2nc([C@@H]3O[C@H](CO)[C@H](O)[C@H](O)[C@H]3O)[nH]c2c1	x	x	x	-8.5	-2.9
O=C(NC1CCN(Cc2ccccc2)CC1)c1ccc2c(c1)OCCCO2	30.3*	-22.9	0.7	-30.2	-3.8

Assay outcomes as filed in PubChem BioAssay.
